Test results reported in the supplement of paper PMC11732987, “Enantioselective OTUD7B fragment discovery through chemoproteomics screening and high-throughput optimisation” (Communications Chemistry, 2025).

How the values were obtained:
Assay in all cases: log2 ratio of Biotin-Ahx-Ub-VS probe labelling (fragment/DMSO); higher = less target engagement (more negative = stronger competition), active = hit call of the paper (q ≤ 0.05, log2 ratio ≤ -1)
Conditions in all cases: compound concentration: 200 uM; treatment time: 3 h
USP34 = USP34 (UniProt Q70CQ2)
Chain of USP34 (Q70CQ2 whole entry, the tested form may be a part): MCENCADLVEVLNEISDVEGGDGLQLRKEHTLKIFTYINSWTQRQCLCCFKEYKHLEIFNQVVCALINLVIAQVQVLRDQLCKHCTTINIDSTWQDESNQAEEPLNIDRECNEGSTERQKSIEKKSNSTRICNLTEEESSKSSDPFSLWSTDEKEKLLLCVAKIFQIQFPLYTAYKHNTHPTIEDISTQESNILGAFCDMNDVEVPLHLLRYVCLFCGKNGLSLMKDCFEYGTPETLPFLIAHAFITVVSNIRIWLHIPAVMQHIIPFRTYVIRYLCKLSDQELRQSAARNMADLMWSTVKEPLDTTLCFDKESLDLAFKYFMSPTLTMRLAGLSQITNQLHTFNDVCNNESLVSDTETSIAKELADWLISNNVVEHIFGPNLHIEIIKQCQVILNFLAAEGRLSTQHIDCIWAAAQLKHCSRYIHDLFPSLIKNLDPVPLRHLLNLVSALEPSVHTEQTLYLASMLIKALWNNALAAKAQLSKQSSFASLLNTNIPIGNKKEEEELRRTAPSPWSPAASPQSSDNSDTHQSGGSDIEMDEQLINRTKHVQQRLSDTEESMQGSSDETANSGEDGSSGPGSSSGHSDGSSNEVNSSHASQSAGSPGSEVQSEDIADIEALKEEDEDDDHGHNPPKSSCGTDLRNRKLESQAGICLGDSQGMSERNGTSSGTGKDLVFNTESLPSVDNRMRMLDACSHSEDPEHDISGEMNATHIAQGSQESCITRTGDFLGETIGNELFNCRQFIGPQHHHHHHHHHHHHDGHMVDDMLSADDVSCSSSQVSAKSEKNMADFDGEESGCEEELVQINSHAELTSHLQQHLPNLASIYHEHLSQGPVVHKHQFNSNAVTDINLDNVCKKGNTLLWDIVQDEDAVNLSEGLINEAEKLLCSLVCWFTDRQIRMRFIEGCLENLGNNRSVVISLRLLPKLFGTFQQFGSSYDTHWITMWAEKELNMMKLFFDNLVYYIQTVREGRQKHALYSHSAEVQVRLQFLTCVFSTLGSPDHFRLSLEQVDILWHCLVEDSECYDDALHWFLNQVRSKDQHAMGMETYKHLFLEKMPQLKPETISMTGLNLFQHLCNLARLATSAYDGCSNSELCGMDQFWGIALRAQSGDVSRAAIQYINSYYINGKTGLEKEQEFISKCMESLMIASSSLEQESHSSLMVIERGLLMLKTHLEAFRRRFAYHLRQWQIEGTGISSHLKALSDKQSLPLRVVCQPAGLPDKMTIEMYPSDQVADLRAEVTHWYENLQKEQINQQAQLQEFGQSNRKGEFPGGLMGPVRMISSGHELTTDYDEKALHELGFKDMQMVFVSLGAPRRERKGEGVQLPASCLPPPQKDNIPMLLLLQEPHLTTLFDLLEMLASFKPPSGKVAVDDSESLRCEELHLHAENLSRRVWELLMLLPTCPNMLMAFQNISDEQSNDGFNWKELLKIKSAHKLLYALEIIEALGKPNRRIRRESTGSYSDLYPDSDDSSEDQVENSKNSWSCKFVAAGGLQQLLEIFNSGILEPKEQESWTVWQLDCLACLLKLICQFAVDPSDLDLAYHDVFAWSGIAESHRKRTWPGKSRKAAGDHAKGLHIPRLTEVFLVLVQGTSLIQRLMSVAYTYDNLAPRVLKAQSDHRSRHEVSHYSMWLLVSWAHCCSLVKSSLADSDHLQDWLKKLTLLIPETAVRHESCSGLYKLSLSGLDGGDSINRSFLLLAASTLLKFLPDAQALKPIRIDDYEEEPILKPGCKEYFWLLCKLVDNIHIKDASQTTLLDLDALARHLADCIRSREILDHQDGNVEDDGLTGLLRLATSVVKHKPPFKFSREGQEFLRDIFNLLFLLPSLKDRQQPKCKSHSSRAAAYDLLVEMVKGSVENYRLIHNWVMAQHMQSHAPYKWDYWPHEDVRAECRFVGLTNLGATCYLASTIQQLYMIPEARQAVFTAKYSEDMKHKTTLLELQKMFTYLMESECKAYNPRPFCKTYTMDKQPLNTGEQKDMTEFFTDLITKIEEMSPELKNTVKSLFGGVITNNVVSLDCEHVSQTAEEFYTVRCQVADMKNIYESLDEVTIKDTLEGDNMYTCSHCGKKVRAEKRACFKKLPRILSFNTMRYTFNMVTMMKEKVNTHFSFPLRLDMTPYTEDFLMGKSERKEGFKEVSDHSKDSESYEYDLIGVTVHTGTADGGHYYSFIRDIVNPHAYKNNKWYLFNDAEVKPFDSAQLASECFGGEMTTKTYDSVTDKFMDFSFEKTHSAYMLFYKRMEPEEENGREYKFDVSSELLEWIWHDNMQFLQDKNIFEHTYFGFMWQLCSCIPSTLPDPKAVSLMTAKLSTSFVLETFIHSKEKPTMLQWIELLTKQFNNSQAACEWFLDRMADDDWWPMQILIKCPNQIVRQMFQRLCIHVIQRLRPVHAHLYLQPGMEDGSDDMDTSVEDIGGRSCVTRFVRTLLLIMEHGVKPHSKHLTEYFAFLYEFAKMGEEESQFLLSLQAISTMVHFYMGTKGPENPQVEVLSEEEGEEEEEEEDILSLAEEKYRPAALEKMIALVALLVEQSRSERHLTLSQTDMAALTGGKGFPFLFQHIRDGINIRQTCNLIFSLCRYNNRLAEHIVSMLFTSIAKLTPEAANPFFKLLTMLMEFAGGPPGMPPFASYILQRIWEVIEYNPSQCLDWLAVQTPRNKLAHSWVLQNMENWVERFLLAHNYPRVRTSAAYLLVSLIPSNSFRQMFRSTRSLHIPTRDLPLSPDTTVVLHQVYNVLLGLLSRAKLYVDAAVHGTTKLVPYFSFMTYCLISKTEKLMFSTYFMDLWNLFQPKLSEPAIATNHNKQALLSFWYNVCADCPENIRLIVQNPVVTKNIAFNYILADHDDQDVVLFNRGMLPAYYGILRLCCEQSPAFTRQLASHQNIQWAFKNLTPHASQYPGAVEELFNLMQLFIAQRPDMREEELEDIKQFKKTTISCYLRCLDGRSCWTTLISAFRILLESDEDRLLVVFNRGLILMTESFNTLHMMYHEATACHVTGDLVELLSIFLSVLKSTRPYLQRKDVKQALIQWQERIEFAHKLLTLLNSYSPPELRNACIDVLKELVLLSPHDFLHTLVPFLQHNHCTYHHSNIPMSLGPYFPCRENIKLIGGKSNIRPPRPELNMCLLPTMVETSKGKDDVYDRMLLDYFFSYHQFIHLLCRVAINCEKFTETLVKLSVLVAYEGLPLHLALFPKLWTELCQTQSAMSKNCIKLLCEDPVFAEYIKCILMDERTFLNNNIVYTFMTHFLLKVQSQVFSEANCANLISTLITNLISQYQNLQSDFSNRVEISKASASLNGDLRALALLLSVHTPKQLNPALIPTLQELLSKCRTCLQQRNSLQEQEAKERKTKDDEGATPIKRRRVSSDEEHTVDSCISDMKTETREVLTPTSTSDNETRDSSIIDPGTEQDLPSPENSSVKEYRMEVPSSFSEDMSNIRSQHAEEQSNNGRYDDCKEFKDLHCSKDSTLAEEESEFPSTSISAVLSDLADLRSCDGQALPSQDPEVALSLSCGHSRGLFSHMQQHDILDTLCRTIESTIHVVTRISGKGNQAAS
In short: (§1)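 Labelled DUBs from HEK293T lysate were NeutrAvidin-enriched, digested with LysC and trypsin, and run by diaPASEF LC-MS/MS. Before that, each 495 µg sample in Tris/CHAPS/IGEPAL buffer with protease inhibitors was treated in triplicate with fragment at 200 µM or vehicle for 3 h, then with Biotin-Ahx-Ub-VS at 0.5 µM final for 1 h. Values are average log2 ratios of fragment over vehicle by unpaired t-test, based on global-median-normalised Spectronaut label-free quantities from proteins with ≥2 unique peptides.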

USP36 = molecular target: T1, USP36 (UniProt Q9P275)
T1 sequence (whole entry): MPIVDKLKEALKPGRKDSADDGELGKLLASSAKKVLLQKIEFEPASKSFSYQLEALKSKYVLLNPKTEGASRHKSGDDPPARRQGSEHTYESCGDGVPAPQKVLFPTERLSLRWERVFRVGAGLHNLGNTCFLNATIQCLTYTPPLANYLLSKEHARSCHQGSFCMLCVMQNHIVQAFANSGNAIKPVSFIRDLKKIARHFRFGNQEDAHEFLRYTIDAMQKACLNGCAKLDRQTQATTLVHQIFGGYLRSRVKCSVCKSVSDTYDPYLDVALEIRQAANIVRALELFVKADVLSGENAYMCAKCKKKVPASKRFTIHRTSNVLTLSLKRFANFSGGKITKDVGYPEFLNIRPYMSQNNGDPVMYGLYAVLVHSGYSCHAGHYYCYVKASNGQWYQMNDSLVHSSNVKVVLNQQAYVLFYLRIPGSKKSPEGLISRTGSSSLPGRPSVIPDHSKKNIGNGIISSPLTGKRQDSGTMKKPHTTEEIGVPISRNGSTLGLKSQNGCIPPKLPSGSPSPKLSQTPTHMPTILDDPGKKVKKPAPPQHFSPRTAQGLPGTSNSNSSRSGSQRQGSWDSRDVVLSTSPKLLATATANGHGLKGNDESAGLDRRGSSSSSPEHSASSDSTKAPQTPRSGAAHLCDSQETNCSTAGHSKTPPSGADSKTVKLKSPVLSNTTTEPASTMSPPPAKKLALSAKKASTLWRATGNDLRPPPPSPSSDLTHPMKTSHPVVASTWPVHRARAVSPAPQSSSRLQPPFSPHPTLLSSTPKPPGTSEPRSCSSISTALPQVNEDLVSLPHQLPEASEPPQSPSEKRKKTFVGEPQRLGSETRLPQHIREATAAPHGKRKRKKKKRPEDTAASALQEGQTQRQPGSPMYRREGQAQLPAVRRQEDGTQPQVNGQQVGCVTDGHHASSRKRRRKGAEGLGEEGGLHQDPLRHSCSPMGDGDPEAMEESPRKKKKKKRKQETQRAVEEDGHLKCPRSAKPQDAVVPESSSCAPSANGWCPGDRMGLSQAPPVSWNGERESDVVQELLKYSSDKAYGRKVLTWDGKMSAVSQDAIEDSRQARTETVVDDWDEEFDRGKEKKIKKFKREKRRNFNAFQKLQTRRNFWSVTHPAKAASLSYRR
In short: as §1

USP38 = molecular target: T2, USP38 (UniProt Q8NB14)
T2 sequence (whole entry): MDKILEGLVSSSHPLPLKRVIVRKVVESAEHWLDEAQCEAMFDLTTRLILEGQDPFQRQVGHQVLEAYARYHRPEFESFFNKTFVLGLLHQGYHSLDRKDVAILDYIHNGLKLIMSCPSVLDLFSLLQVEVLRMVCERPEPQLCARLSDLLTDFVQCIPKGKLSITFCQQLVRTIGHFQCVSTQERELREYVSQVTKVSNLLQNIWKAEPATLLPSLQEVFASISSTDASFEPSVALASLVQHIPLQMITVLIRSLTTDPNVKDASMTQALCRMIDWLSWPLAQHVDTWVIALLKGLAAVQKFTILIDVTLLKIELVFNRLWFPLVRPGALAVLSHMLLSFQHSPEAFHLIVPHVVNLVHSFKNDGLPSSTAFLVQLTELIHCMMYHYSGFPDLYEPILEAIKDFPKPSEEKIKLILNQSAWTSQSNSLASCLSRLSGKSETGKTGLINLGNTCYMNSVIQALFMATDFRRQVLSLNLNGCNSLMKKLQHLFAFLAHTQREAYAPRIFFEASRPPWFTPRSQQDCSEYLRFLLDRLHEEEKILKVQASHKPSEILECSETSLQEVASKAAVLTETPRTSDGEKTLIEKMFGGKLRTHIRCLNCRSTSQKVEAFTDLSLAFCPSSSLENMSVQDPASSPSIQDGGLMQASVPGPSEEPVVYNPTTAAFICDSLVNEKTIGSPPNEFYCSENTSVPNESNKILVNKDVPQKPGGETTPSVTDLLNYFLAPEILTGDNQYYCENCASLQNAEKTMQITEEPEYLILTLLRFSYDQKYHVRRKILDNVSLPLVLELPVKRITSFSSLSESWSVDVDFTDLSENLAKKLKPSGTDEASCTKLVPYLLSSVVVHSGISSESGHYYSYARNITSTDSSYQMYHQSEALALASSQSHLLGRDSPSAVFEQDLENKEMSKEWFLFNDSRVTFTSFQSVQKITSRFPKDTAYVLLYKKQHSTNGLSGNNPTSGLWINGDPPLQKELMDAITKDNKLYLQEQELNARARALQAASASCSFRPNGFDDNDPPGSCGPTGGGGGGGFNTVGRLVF
In short: as §1

USP39 = molecular target: T3, USP39 (UniProt Q53GS9)
T3 sequence (whole entry): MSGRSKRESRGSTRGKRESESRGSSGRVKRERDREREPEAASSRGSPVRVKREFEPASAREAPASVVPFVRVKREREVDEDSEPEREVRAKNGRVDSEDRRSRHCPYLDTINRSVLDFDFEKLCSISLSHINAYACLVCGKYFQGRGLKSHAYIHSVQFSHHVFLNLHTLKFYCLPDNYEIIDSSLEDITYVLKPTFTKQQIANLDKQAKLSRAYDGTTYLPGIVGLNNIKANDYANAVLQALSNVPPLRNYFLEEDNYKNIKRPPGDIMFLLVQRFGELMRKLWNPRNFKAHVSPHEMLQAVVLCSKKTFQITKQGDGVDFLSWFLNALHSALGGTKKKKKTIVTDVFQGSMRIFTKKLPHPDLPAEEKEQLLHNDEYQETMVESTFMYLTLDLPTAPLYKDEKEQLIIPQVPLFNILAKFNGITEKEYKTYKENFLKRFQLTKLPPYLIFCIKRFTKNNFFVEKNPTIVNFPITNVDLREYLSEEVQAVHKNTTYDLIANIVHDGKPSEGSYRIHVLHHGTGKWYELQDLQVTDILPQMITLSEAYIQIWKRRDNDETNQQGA
In short: as §1

USP4 = molecular target: T4, USP4 (UniProt Q13107)
T4 sequence (whole entry): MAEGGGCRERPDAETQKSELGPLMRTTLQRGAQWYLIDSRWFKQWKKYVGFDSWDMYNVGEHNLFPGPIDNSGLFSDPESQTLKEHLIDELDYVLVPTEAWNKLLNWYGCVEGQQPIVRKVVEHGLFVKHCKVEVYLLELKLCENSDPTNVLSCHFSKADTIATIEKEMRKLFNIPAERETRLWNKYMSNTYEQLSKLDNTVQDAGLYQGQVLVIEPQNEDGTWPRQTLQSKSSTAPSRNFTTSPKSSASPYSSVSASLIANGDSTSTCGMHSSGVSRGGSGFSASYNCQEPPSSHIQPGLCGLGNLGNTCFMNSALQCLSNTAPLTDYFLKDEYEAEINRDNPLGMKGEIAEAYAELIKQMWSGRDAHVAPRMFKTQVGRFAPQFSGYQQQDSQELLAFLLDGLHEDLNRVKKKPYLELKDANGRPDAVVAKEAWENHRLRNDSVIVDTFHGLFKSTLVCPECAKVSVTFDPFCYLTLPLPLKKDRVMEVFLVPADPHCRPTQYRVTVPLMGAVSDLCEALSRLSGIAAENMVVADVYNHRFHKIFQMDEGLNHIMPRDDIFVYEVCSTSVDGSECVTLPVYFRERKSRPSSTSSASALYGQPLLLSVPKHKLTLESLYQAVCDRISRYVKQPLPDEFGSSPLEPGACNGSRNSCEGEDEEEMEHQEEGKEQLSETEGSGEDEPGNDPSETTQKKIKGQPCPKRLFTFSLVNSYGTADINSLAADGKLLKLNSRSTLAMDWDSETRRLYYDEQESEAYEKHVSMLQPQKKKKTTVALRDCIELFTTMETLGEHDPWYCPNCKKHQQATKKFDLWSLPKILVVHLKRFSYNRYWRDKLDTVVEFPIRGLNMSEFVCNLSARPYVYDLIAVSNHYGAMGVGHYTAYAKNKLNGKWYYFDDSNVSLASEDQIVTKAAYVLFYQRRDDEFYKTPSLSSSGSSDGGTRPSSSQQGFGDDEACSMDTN
In short: as §1

Measured: log2 ratio of Biotin-Ahx-Ub-VS probe labelling

Cc1ccc(CN(C)C(=O)CCl)o1
inactive: USP34 -0.0329 | USP36 0.0474 | USP38 -0.0916 | USP39 0.287 | USP4 0.0471
